Inconclusive results are not listed. Where a call stands in place of a potency, no number is given. The source made the active and inactive calls. Calls come from the whole dose curve; as a rule, active = well fitted curve in the direction sought with a large enough effect; inconclusive = small, poorly fitted or top-dose-only effect, or another doubt; inactive = no such curve, though single readings can be large; an effect the other way counts as inactive or inconclusive.
Assay: qHTS of pediatric cancer cell lines to identify multiple opportunities for drug repurposing: Primary screen for LAN-5 cells (AID 1347100); note: potency is the fitted concentration of half-maximal effect
Conditions: LAN-5 neuroblastoma viability, CellTiter-Glo luminescence, 48 h; series mostly up to 46 µM
In short: (§1)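 Cells (500-1,000/well) in growth media were settled 5 h at 37 degrees C, then given compounds for 48 h. Viability was read as CellTiter-Glo luminescence. Primary runs used MIPE at 11 points (0.78 nM-46 µM) and NPC at 8 points (0.59 nM-46 µM); follow-ups used 11 points.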

Compound | Potency
O=C(O)c1ccc(S(=O)(=O)N(Cl)Cl)cc1 | inactive
CC(C)(C)NC[C@H](O)COc1cccc2c1CCCC2=O | inactive
COc1cc(C(=S)N2CCOCC2)ccc1O | inactive
O=C1C(CCS(=O)c2ccccc2)C(=O)N(c2ccccc2)N1c1ccccc1 (stereo unspecified) | inactive
CC[N+](C)(CC)CCOC(=O)C(O)(c1ccccc1)C1CCCCC1 (stereo unspecified) | inactive
C/C=C/C=N/NC(=O)c1ccncc1 | inactive
COc1cc(NS(=O)(=O)c2ccc(N)cc2)ncn1 | inactive
CCN(CC)CCOc1ccc2c(c1)C(=O)c1cc(OCCN(CC)CC)ccc1-2 | 23.7 µM (active)
Nc1nc(N)c(-c2ccccc2)s1 | inactive
CCCCCCCCCCCCCC[N+](C)(C)Cc1ccccc1 | 21.1 µM (active)
Cc1cccc(C)c1NC(=O)c1ccccc1C(=O)O | inactive
COc1ccccc1N1CCN(CCCCNC(=O)c2ccc(-c3ccc(C(C)=O)cc3)cc2)CC1 | inactive
O=C(O)CCc1nc2ccccc2[nH]1 | inactive
NCCNc1cccc2ccccc12 | inactive
CCCN(CCC)S(=O)(=O)c1ccc(C(=O)O)cc1 | inactive
NC(=S)N/N=C/c1cccnc1 | inactive
Cn1c(=O)c2[nH]c(Br)nc2n(C)c1=O | inactive
CC[C@H](c1ccc(O)cc1)[C@@H](CC)c1ccc(O)cc1 | inactive
CCN1CCCC(OC(=O)C(c2ccccc2)c2ccccc2)C1 (stereo unspecified) | inactive
CCOc1ccc(NC(C)=O)cc1 | inactive
COc1ccc(C(=O)c2ccccc2)c(O)c1 | inactive
CCOc1ccccc1C(N)=O | inactive

Assay: qHTS of pediatric cancer cell lines to identify multiple opportunities for drug repurposing: Primary screen for BT-12 cells (AID 1347101); note: nearly all actives have a fitted effect of over 25% in size; note: potency is the fitted concentration of half-maximal effect
Conditions: BT-12 viability, CellTiter-Glo luminescence, 48 h; series mostly up to 57.3 µM
In short: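 Cells (500-1,000/well) rested 5 h, then received compounds for 48 h; metabolically active cells were measured by CellTiter-Glo luminescence. Final concentrations spanned up to 46 µM (MIPE, 11-point) or 0.59 nM-46 µM (NPC, 8-point) in primary screens, 11-point in follow-ups.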

Compound | Potency
O=C(O)c1ccc(S(=O)(=O)N(Cl)Cl)cc1 | inactive
CC(C)(C)NC[C@H](O)COc1cccc2c1CCCC2=O | inactive
COc1cc(C(=S)N2CCOCC2)ccc1O | inactive
CCN1/C(=C/C=C/c2sc3ccccc3[n+]2CC)Sc2ccccc21 | 0.601 µM (active)
O=C1C(CCS(=O)c2ccccc2)C(=O)N(c2ccccc2)N1c1ccccc1 (stereo unspecified) | inactive
O[C@@H](c1cc(C(F)(F)F)nc2c(C(F)(F)F)cccc12)[C@H]1CCCCN1 | 15.5 µM (active)
CC[N+](C)(CC)CCOC(=O)C(O)(c1ccccc1)C1CCCCC1 (stereo unspecified) | inactive
C/C=C/C=N/NC(=O)c1ccncc1 | inactive
CCCCCCCCCCCCCCC[C@H](O)[C@@H](N)CO | inactive
COc1cc(NS(=O)(=O)c2ccc(N)cc2)ncn1 | inactive
Nc1nc(N)c(-c2ccccc2)s1 | inactive
COC(=O)C(c1ccccc1Cl)N1CCc2sccc2C1 (stereo unspecified) | inactive
CCCCCCCCCCCCCC[N+](C)(C)Cc1ccccc1 | 6.92 µM (active)
Cc1cccc(C)c1NC(=O)c1ccccc1C(=O)O | inactive
COc1ccccc1N1CCN(CCCCNC(=O)c2ccc(-c3ccc(C(C)=O)cc3)cc2)CC1 | inactive
O=C(O)CCc1nc2ccccc2[nH]1 | inactive
Oc1ccc(Cl)cc1Cc1cc(Cl)ccc1O | 27.6 µM (active)
NCCNc1cccc2ccccc12 | inactive
CCCN(CCC)S(=O)(=O)c1ccc(C(=O)O)cc1 | inactive
CC(=O)O[C@]1(C(C)=O)CC[C@H]2[C@@H]3C=C(C)C4=CC(=O)CC[C@]4(C)[C@H]3CC[C@@]21C | inactive
O=C1c2cccc3c2[C@H](CCC3)CN1[C@@H]1CN2CCC1CC2 | inactive
NC(=S)N/N=C/c1cccnc1 | inactive
Cn1c(=O)c2[nH]c(Br)nc2n(C)c1=O | inactive
CCN1CCCC(OC(=O)C(c2ccccc2)c2ccccc2)C1 (stereo unspecified) | inactive
CCOc1ccc(NC(C)=O)cc1 | inactive
COc1ccc(C(=O)c2ccccc2)c(O)c1 | inactive
CCOc1ccccc1C(N)=O | inactive

Assay: qHTS of pediatric cancer cell lines to identify multiple opportunities for drug repurposing: Primary screen for Rh18 cells (AID 1347102); note: nearly all actives have a fitted effect of over 65% in size
Conditions: Rh18 rhabdomyosarcoma viability, CellTiter-Glo luminescence, 48 h; series mostly up to 46 µM
In short: as §1

Compound | Potency
O=C(O)c1ccc(S(=O)(=O)N(Cl)Cl)cc1 | inactive
CC(C)(C)NC[C@H](O)COc1cccc2c1CCCC2=O | inactive
COc1cc(C(=S)N2CCOCC2)ccc1O | inactive
CC(=O)OC[C@H]1O[C@@H](n2ncc(=O)[nH]c2=O)[C@H](OC(C)=O)[C@@H]1OC(C)=O | inactive
O=C1C(CCS(=O)c2ccccc2)C(=O)N(c2ccccc2)N1c1ccccc1 (stereo unspecified) | inactive
CCCCNc1ccc(C(=O)OCCOCCOCCOCCOCCOCCOCCOCCOCCOC)cc1 | inactive
CC[N+](C)(CC)CCOC(=O)C(O)(c1ccccc1)C1CCCCC1 (stereo unspecified) | inactive
C/C=C/C=N/NC(=O)c1ccncc1 | inactive
COc1cc(NS(=O)(=O)c2ccc(N)cc2)ncn1 | inactive
O=C(Nc1cccc(C2=NCCN2)c1)Nc1cccc(C2=NCCN2)c1 | inactive
Nc1nc(N)c(-c2ccccc2)s1 | inactive
COC(=O)C(c1ccccc1Cl)N1CCc2sccc2C1 (stereo unspecified) | inactive
Cc1cccc(C)c1NC(=O)c1ccccc1C(=O)O | inactive
COc1ccccc1N1CCN(CCCCNC(=O)c2ccc(-c3ccc(C(C)=O)cc3)cc2)CC1 | inactive
CC(=O)O[C@]1(C(C)=O)CC[C@H]2[C@@H]3C=C(Cl)C4=CC(=O)CC[C@]4(C)[C@H]3CC[C@@]21C | inactive
O=C(O)CCc1nc2ccccc2[nH]1 | inactive
NCCNc1cccc2ccccc12 | inactive
CCCN(CCC)S(=O)(=O)c1ccc(C(=O)O)cc1 | inactive
O=C(CCCN1CC=C(n2c(=O)[nH]c3ccccc32)CC1)c1ccc(F)cc1 | inactive
NC(=S)N/N=C/c1cccnc1 | inactive
O=[N+]([O-])c1ccc(/C=N\O)o1 | inactive
Cn1c(=O)c2[nH]c(Br)nc2n(C)c1=O | inactive
CC[C@H](c1ccc(O)cc1)[C@@H](CC)c1ccc(O)cc1 | inactive
CCN1CCCC(OC(=O)C(c2ccccc2)c2ccccc2)C1 (stereo unspecified) | inactive
CCOc1ccc(NC(C)=O)cc1 | inactive
COc1ccc(C(=O)c2ccccc2)c(O)c1 | inactive
CCOc1ccccc1C(N)=O | inactive

From PubChem BioAssay (NCATS)
